Inconclusive results are not listed. The source made the active and inactive calls. How the source made its calls: active means hit-call score of the fitted dose curve at least 0.9, where 1 is the maximum; inconclusive means response in the unintended direction; inactive means score below 0.9.
Tests used:
[1] = TOX21_p53_BLA_p5_viability: Viability Assessment in the Tox21 HCT-116 p53 Agonism Beta-lactamase Assay, Phase 5 (AID 2283600)
Method in brief: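 Decreased CellTiter-Glo luminescence denotes lost viability. Exposure: 16 h at 37C, 5% CO2, with compounds from DMSO stocks diluted 217-fold in wells of 4000 cells.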

[2] = molecular target: Cellular tumor antigen p53 (Homo sapiens) (UniProt P04637); test: TOX21_p53_BLA_p4_ratio: Tox21 HCT-116 p53 Agonism Beta-lactamase Assay, Ratio, Phase 4 (AID 2283601)
Method in brief: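 HCT116 cells carrying an inducible beta-lactamase reporter were plated at 4000 cells/well, rested 5 h, then exposed to compounds in DMSO (217-fold dilution) for 16 h at 37C. CCF4-AM substrate was loaded 2 h at room temperature; 460/530 nm emission ratio scored gain-of-signal versus DMSO.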

[3] = CCTE_Simmons_CellTiterGLO_HEK293T: Viability Assessment in CCTE's Assays for Thyroperoxidase (TPO) Inhibition, Simmons Lab (AID 2283665)
Method in brief: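 ATP depletion measured in HEK293T cells after 24 h dosing (8 concentrations, 5 nM–87.5 uM final; DMSO 0.5%) using CellTiter-Glo luminescence; curves fit for loss of signal against DMSO baseline.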

[4] = Tanguay_ZF_120hpf_MORT_legacy: (Legacy) Oregon State University Tanguay Lab 120 Hour Post-fertilization zebrafish Assay for Mortality (AID 2283633)
Method in brief: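 Dechorionated Tropical 5D wild-type zebrafish embryos, one per well from 6 hpf, static exposure in 0.64% DMSO at 28C until 120 hpf. Mortality scored as binary by brightfield microscopy at 24 and 120 hpf.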

[5] = Tanguay_ZF_120hpf_YSE_legacy: (Legacy) Oregon State University Tanguay Lab 120 Hour Post-fertilization zebrafish Assay for Yolk Sac Edema (AID 2283634)
Method in brief: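 Dechorionated Tropical 5D wild-type zebrafish embryos were exposed statically, one per well, from 6 to 120 hpf at 28C in 0.64% DMSO. Yolk sac edema was scored present/absent by brightfield at 120 hpf, and dead embryos were excluded.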

[6] = Tanguay_ZF_120hpf_AXIS_legacy: (Legacy) Oregon State University Tanguay Lab 120 Hour Post-fertilization zebrafish Assay for Body Axis Malformation (AID 2283635)
Method in brief: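 Dechorionated wild-type Tropical 5D zebrafish embryos, one per well, statically exposed from 6 hpf to 120 hpf at 28C in 0.64% DMSO final. Body axis malformation scored present/absent by brightfield microscopy at 120 hpf; dead embryos excluded.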

[7] = Tanguay_ZF_120hpf_EYE_legacy: (Legacy) Oregon State University Tanguay Lab 120 Hour Post-fertilization zebrafish Assay for Eye Malformation (AID 2283636);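 further: binary presence or absence of eye malformation scored by brightfield in 120 hpf larvae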
Method in brief: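 Static waterborne exposure of dechorionated zebrafish embryos (strain Tropical 5D), 6 to 120 hpf, sealed plates at 28C, 0.64% DMSO vehicle. Eye malformation is scored as a binary endpoint, with gain of signal analysed relative to DMSO.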

[8] = Tanguay_ZF_120hpf_JAW_legacy: (Legacy) Oregon State University Tanguay Lab 120 Hour Post-fertilization zebrafish Assay for Jaw Malformation (AID 2283638)
Method in brief: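 Dechorionated Tropical 5D wild-type zebrafish embryos, one per well, exposed statically from 6 hpf to 120 hpf at 28C in 0.64% DMSO. Jaw malformation was scored by brightfield microscopy as present or absent. It was not scored in dead embryos.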

[9] = Tanguay_ZF_120hpf_OTIC_legacy: (Legacy) Oregon State University Tanguay Lab 120 Hour Post-fertilization zebrafish Assay for Otic Vesicle Malformation (AID 2283639)
Method in brief: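 Wild-type zebrafish larvae, whole-embryo exposure from early stage to 120 hpf at 28C. Binary brightfield scoring of otic vesicle morphology, fitted in the positive direction against the DMSO baseline.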

[10] = Tanguay_ZF_120hpf_PE_legacy: (Legacy) Oregon State University Tanguay Lab 120 Hour Post-fertilization zebrafish Assay for Pericardial Edema (AID 2283640)
Method in brief: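 Tropical 5D wild-type zebrafish embryos were statically exposed until 120 hpf at 28C, with 0.64% DMSO final. Pericardial edema was scored by brightfield as present or absent; endpoints were not scored in dead embryos.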

[11] = Tanguay_ZF_120hpf_BRAI_legacy: (Legacy) Oregon State University Tanguay Lab 120 Hour Post-fertilization zebrafish Assay for Brain Malformation (AID 2283641)
Method in brief: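 Tropical 5D wild-type zebrafish embryos exposed statically until 120 hpf at 28C, 0.64% DMSO final, sealed and dark. Brain malformation scored present/absent by brightfield at 120 hpf; dead embryos excluded. Trimethyltin chloride 5uM positive control.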

[12] = Tanguay_ZF_120hpf_SOMI_legacy: (Legacy) Oregon State University Tanguay Lab 120 Hour Post-fertilization zebrafish Assay for Somite Malformation (AID 2283647)
Method in brief: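 Dechorionated Tropical 5D wild-type zebrafish embryos, one per well from 6 hpf, statically exposed at 28C to 120 hpf in 0.64% DMSO; somite malformation scored present/absent by brightfield; trimethyltin 5 uM positive control; dead embryos not scored.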

[13] = Tanguay_ZF_120hpf_PFIN_legacy: (Legacy) Oregon State University Tanguay Lab 120 Hour Post-fertilization zebrafish Assay for Pectoral Fin Malformation (AID 2283648);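 further: each larva judged yes or no for fin defect by brightfield with dead larvae skipped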
Method in brief: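 Scoring of pectoral fin malformation was binary, made at 120 hpf on larvae exposed statically from 6 hpf after enzymatic chorion removal. Activity was fitted upward relative to DMSO controls at 0.64% (vol/vol).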

[14] = Tanguay_ZF_120hpf_CFIN_legacy: (Legacy) Oregon State University Tanguay Lab 120 Hour Post-fertilization zebrafish Assay for Caudal Fin Malformation (AID 2283649)
Method in brief: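 Dechorionated Tropical 5D wild-type embryos, one per well from 6 hpf, static exposure to 120 hpf at 28C in 0.64% DMSO. Caudal fin malformation scored by brightfield as present/absent; not scored in dead embryos.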

[15] = Tanguay_ZF_120hpf_PIG_legacy: (Legacy) Oregon State University Tanguay Lab 120 Hour Post-fertilization zebrafish Assay for Pigmentation Malformation (AID 2283650)
Method in brief: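 Endpoint is incidence of abnormal pigmentation at 120 hpf in dechorionated 5D zebrafish exposed singly from 6 hpf at 28C, DMSO vehicle at 0.64%. Embryos dying by 24 or 120 hpf are excluded from scoring.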

[16] = Tanguay_ZF_120hpf_CIRC_legacy: (Legacy) Oregon State University Tanguay Lab 120 Hour Post-fertilization zebrafish Assay for Circulatory Malformation (AID 2283651)
Method in brief: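 Binary circulatory-malformation call at 120 hpf via brightfield imaging, relative to DMSO controls. Embryos (5D strain, chorion removed) received static, light-shielded exposure at 28C.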

[17] = Tanguay_ZF_120hpf_SWIM_legacy: (Legacy) Oregon State University Tanguay Lab 120 Hour Post-fertilization zebrafish Assay for Swim Bladder Malformation (AID 2283654);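 further: swim bladder malformation in each larva scored yes or no under brightfield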
Method in brief: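 Static waterborne exposure of single dechorionated Tropical 5D zebrafish embryos, 6–120 hpf, 28C, 0.64% DMSO final. Read-out: swim bladder malformation, present/absent, relative to DMSO negative control; trimethyltin chloride 5uM served as positive control.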

[18] = Tanguay_ZF_120hpf_TRUN_legacy: (Legacy) Oregon State University Tanguay Lab 120 Hour Post-fertilization zebrafish Assay for Truncated Body (AID 2283655)
Method in brief: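 Dechorionated Tropical 5D wild-type embryos placed singly from 6 hpf and statically exposed to 120 hpf at 28C, final DMSO 0.64%. Truncated body scored as present/absent by brightfield; not scored in dead embryos.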

[19] = Tanguay_ZF_120hpf_NC_legacy: (Legacy) Oregon State University Tanguay Lab 120 Hour Post-fertilization zebrafish Assay for Notochord and Tail Malformation (AID 2283656)
Method in brief: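 Binary notochord-distortion calls, made by brightfield inspection, form the read-out; activity is fitted in the positive direction against DMSO. Exposure ran statically from 6 to 120 hpf at 28C with 0.64% DMSO.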

Cellular tumor antigen p53 (Homo sapiens), sequence (P04637 whole entry, looked up): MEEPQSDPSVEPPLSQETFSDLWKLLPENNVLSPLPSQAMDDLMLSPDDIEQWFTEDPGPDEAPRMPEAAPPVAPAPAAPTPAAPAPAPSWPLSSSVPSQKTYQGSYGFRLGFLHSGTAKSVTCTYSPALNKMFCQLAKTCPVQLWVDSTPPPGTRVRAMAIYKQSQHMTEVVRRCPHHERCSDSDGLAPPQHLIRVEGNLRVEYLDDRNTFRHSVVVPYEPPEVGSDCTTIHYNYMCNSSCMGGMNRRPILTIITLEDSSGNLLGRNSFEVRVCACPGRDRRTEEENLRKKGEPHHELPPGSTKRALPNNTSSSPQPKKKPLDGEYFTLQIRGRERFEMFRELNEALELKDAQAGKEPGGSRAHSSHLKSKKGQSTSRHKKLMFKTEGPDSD

CC(C)(CO)CO
outcome [1]: inactive
outcome [2]: inactive

CC(=O)OC(C)(C)C1CC=C(C)CC1 (stereo not given)
outcome [1]: inactive
outcome [2]: inactive

O=C(C=Cc1ccccc1)OCCCc1ccccc1
outcome [1]: inactive
outcome [2]: inactive

CC1=CCC(C(C)(C)O)CC1 (stereo not given)
outcome [1]: inactive
outcome [2]: inactive

CC1=CCC(C(C)C)=CC1
outcome [1]: inactive
outcome [2]: inactive

Nc1ccn([C@H]2CC[C@@H](CO)O2)c(=O)n1
outcome [1]: inactive
outcome [2]: inactive

NC(=O)NC(N)=O
outcome [1]: inactive
outcome [2]: inactive

COc1ccc(C(C)=O)cc1
outcome [1]: inactive
outcome [2]: inactive

CCC(C)(CCCC(C)C)OC(C)=O (stereo not given)
outcome [1]: inactive
outcome [2]: inactive

CC(C)COC(=O)c1ccccc1
outcome [1]: inactive
outcome [2]: inactive

CC/C=C\CCCCO
outcome [1]: inactive
outcome [2]: inactive

CC(C)COC(=O)c1ccccc1O
outcome [1]: inactive
outcome [2]: inactive

Cc1cc(O)c2c(c1)C(=O)c1cc(O)cc(O)c1C2=O
outcome [1]: inactive
outcome [2]: inactive

CC(C)Cc1ccccc1
outcome [1]: inactive
outcome [2]: inactive

NCCCOCCOCCOCCCN
outcome [1]: inactive
outcome [2]: inactive

CC(=O)CC(C)(C)C1CCCCC1
outcome [1]: inactive
outcome [2]: inactive

COc1ccccc1NC(=O)CC(C)=O
outcome [1]: inactive
outcome [2]: inactive

CCCO[Si](OCCC)(OCCC)OCCC
outcome [1]: inactive
outcome [2]: inactive

CC(O)COCC(C)O (stereo not given)
outcome [1]: inactive
outcome [2]: inactive

Nc1cc([N+](=O)[O-])ccc1C(=O)O
outcome [1]: inactive
outcome [2]: inactive

C=CC(C)(CCC=C(C)C)OC(=O)CC (stereo not given)
outcome [1]: inactive
outcome [2]: inactive

CC(C)=CCCC(C)=CC(=O)O
outcome [1]: inactive
outcome [2]: inactive

CCC(=O)OC(C)(C)C1CC=C(C)CC1 (stereo not given)
outcome [1]: inactive
outcome [2]: inactive

C=CCCCCCCCCC(=O)OCC
outcome [1]: inactive
outcome [2]: inactive

CCCCCCCC1CCCC1=O (stereo not given)
outcome [1]: inactive
outcome [2]: inactive

CCCCCCCCCC(=O)OCC
outcome [1]: inactive
outcome [2]: inactive

CC1(C)CC(N)CC(C)(CN)C1 (stereo not given)
outcome [1]: inactive
outcome [2]: inactive

O=C(Nc1cccc(Cl)c1)OCC#CCCl
outcome [1]: inactive
AC50 [2]: 19.6 µM (active)

CC(C)(C)C1CCC(O)CC1 (stereo not given)
outcome [1]: inactive
outcome [2]: inactive

OCCCO
outcome [1]: inactive
outcome [2]: inactive

NC(N)=S
outcome [1]: inactive
outcome [2]: inactive
outcome [3]: inactive

C=C(C)C(N)=O
outcome [1]: inactive
outcome [2]: inactive
outcome [4]: inactive
outcome [5]: inactive
outcome [6]: inactive
outcome [7]: inactive
outcome [8]: inactive
outcome [9]: inactive
outcome [10]: inactive
outcome [11]: inactive
outcome [12]: inactive
outcome [13]: inactive
outcome [14]: inactive
outcome [15]: inactive
outcome [16]: inactive
outcome [17]: inactive
outcome [18]: inactive
outcome [19]: inactive

CN(C)c1ccc(C=O)cc1
outcome [1]: inactive
outcome [2]: inactive

NC(N)=NC(N)=NCCc1ccccc1
outcome [1]: inactive
outcome [2]: inactive

Reference: PubChem BioAssay (EPA / NIEHS)
